# From the supplement of paper PMC9262897, “Low-cost anti-mycobacterial drug discovery using engineered E. coli” (Nature Communications, 2022)
# Counter-ions that a name gives are not always drawn. ± gives the standard deviation of the averaged measurements.
# Assays:
# Assay in all cases: growth (OD600 after 10 h); higher = more growth (less inhibition)
# [1] = tested on: E. coli TESEC Alr+ wild-type control; conditions: compound 0.1 mM; raw OD600 reference: median of DMSO wells 0.241, cell-free background 0.041
# Procedure: (§1)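 TESEC Mtb Alr E. coli, or the Alr+ wild-type control, in 384-well plates with Prestwick library compounds at 0.1 mM and 1% DMSO, across arabinose induction levels of 1E3 to 1E7 nM. Growth is read as OD600 after 10 h at 37 °C in triplicate biological replicates.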
# [2] = tested on: E. coli TESEC Mtb Alr; conditions: compound 0.1 mM
# Procedure: as §1
# [3] = tested on: E. coli TESEC Mtb Asd; conditions: compound 0.1 mM
# Procedure: (§2)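 TESEC E. coli strains in which the native enzyme is deleted and replaced by arabinose-inducible Mtb Asd, DapB, CysH or TrpD, each grown in its selective medium. Strains were screened against the Prestwick library at 0.1 mM and 1% DMSO in 384-well format at low and high arabinose induction. Growth is read as OD600 after 10 h in triplicate.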
# [4] = tested on: E. coli TESEC Mtb DapB; conditions: compound 0.1 mM
# Procedure: as §2
# [5] = tested on: E. coli TESEC Alr+ wild-type control; conditions: compound 0.1 mM; raw OD600 reference: median of DMSO wells 0.49, cell-free background 0.052
# Procedure: (§3)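 TESEC Mtb Alr E. coli (ΔaraC ΔtolC ΔentC Δalr ΔdadX, arabinose-inducible Mtb Alr) or the Alr+ wild-type control strain, grown in defined M9-fructose medium without D-alanine in 96-well plates with Prestwick library compounds at 0.1 mM and 1% DMSO. Low Alr induction is 0.1 µM arabinose and high induction is 10 mM arabinose.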
# [6] = tested on: E. coli TESEC Mtb Alr; conditions: compound 0.1 mM; remark: listed apart in the source
# Procedure: as §3
# [7] = arabinose 1000 nM, raw OD600 reference: median of DMSO wells 0.294, cell-free background 0.041
# [8] = arabinose 10000 nM, raw OD600 reference: median of DMSO wells 0.264, cell-free background 0.041
# [9] = arabinose 100000 nM, raw OD600 reference: median of DMSO wells 0.201, cell-free background 0.041
# [10] = arabinose 1000000 nM, raw OD600 reference: median of DMSO wells 0.193, cell-free background 0.041
# [11] = arabinose 10000000 nM, raw OD600 reference: median of DMSO wells 0.146, cell-free background 0.041
# [12] = arabinose induction (level): High, raw OD600 reference: median of DMSO wells 0.331, cell-free background 0.041
# [13] = arabinose induction (level): Low, raw OD600 reference: median of DMSO wells 0.417, cell-free background 0.041
# [14] = arabinose induction (level): High, raw OD600 reference: median of DMSO wells […], cell-free background 0.041
# [15] = arabinose induction (level): Low, raw OD600 reference: median of DMSO wells 0.227, cell-free background 0.041
# [16] = arabinose 100 nM, raw OD600 reference: median of DMSO wells 0.413, cell-free background 0.052
# [17] = arabinose 10000000 nM, raw OD600 reference: median of DMSO wells […], cell-free background 0.052
SMILES,growth [1],"growth [2, 7]","growth [2, 8]","growth [2, 9]","growth [2, 10]","growth [2, 11]","growth [3, 12]","growth [3, 13]","growth [4, 14]","growth [4, 15]",growth [5],"growth [6, 16]","growth [6, 17]"
C[C@]12CC[C@@H]3c4ccc(O)cc4C[C@@H](CCCCCCCCC[S+]([O-])CCCC(F)(F)C(F)(F)F)[C@H]3[C@@H]1CC[C@@H]2O (some centres undefined) [Fulvestrant],0.265 ± 0.015,0.296 ± 0.016,0.27 ± 0.009,0.195 ± 0.017,0.179 ± 0.012,0.137 ± 0.005,0.379 ± 0.022,0.415 ± 0.041,0.212 ± 0.0092,0.258 ± 0.091,0.439 ± 0.024,0.413 ± 0.03,0.355 ± 0.028
CCOc1ccc2ccccc2c1C(=O)N[C@@H]1C(=O)N2[C@@H]1SC(C)(C)[C@@H]2C(=O)O [Nafcillin sodium salt monohydrate],0.236 ± 0.0097,0.303 ± 0.011,0.257 ± 0.014,0.203 ± 0.0041,0.188 ± 0.01,0.138 ± 0.0027,0.43 ± 0.048,0.439 ± 0.043,0.183 ± 0.007,0.22 ± 0.0024,0.6426 ± 0.0049,0.403 ± 0.013,0.343 ± 0.016
NS(=O)(=O)c1cc(C(=O)O)cc(N2CCCC2)c1Oc1ccccc1 [Piretanide],0.243 ± 0.0085,0.28 ± 0.0043,0.278 ± 0.0094,0.22 ± 0.025,0.202 ± 0.0072,0.134 ± 0.0051,0.405 ± 0.0083,0.4 ± 0.034,0.21 ± 0.029,0.245 ± 0.025,0.444 ± 0.0057,0.4122 ± 0.0034,0.341 ± 0.0064
CCC(C)(C)c1ccc(CC(C)CN2C[C@@H](C)O[C@@H](C)C2)cc1 (some centres undefined) [Amorolfine hydrochloride],0.0552 ± 0.0076,0.107 ± 0.0069,0.0519 ± 0.0014,0.0591 ± 0.0048,0.04143 ± 0.00023,0.0502 ± 0.0026,0.237 ± 0.052,0.284 ± 0.031,0.168 ± 0.02,0.197 ± 0.017,0.0891 ± 0.0055,0.0639 ± 0.0015,0.0533 ± 0.0014
O=C(NCCO[N+](=O)[O-])c1cccnc1 [Nicorandil],0.2587 ± 0.0024,0.3 ± 0.021,0.286 ± 0.0046,0.208 ± 0.025,0.213 ± 0.0045,0.153 ± 0.0067,0.362 ± 0.039,0.377 ± 0.057,0.191 ± 0.0086,0.209 ± 0.023,0.481 ± 0.072,0.4153 ± 0.002,0.3332 ± 0.001
CC(=O)NCCCS(=O)(=O)O [Acamprosate calcium],0.233 ± 0.004,0.2868 ± 0.0017,0.242 ± 0.0043,0.202 ± 0.026,0.1706 ± 0.0011,0.142 ± 0.0039,0.259 ± 0.079,0.309 ± 0.033,0.212 ± 0.031,0.229 ± 0.028,0.472 ± 0.035,0.409 ± 0.01,0.35 ± 0.025
CN1CCN(C(c2ccccc2)c2ccccc2)CC1 [Cyclizine hydrochloride],0.216 ± 0.0082,0.278 ± 0.011,0.256 ± 0.0077,0.188 ± 0.025,0.142 ± 0.013,0.142 ± 0.0021,0.173 ± 0.0089,0.31 ± 0.039,0.168 ± 0.0017,0.196 ± 0.0017,0.602 ± 0.088,0.41 ± 0.011,0.325 ± 0.0044
Clc1ccc(C(Cn2ccnc2)OCc2c(Cl)cccc2Cl)c(Cl)c1 (centres undefined) [Isoconazole],0.0482 ± 0.00036,0.0445 ± 0.0043,0.247 ± 0.037,0.0465 ± 0.0023,0.105 ± 0.12,0.0545 ± 0.0038,0.152 ± 0.079,0.0562 ± 0.006,0.0672 ± 0.015,0.0666 ± 0.02,0.0722 ± 0.023,0.0651 ± 0.02,0.104 ± 0.075
